Source: PubChem BioAssay (NCATS)
Records with an inconclusive call do not appear. Active and inactive are the calls of the source. Calls come from the whole dose curve; as a rule, active = well fitted curve in the direction sought with a large enough effect; inconclusive = small, poorly fitted or top-dose-only effect, or another doubt; inactive = no such curve, though single readings can be large; an effect the other way counts as inactive or inconclusive.

Key:
[1] = Quantitative High-Throughput drug screen in 47 multiple myeloma cell lines against the NCATS MIPE library collection: KMS12PE_JCRB cell viability assay (AID 1918972); note: nearly all actives have a fitted effect of over 30% in size
Procedure, shortened: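 Myeloma cells (500 per well) were exposed to MIPE 4.0 compounds by pin transfer and incubated 48 hours at 37C, 5% CO2. Viability was read as ATP by CellTiter-Glo luminescence, normalised to DMSO (100%) and media-only (0%) wells.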

[2] = Quantitative High-Throughput drug screen in 47 multiple myeloma cell lines against the NCATS MIPE library collection: KMS26_JCRB cell viability assay (AID 1918975); note: nearly all actives have a fitted effect of over 45% in size
Procedure, shortened: (§1)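 Steps: seed 500 cells per well; pin-transfer MIPE 4.0 library; incubate 48 h at 37C, 5% CO2, humidified; add CellTiter-Glo, 5 min room temperature; read luminescence.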

[3] = Quantitative High-Throughput drug screen in 47 multiple myeloma cell lines against the NCATS MIPE library collection: MOLP8_DSMZ cell viability assay (AID 1918977); note: nearly all actives have a fitted effect of over 45% in size
Procedure, shortened: (§2)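 Myeloma cells (500/well) treated with MIPE 4.0 compounds for 48 h at 37 °C, 5% CO2. Viability read as ATP via CellTiter-Glo luminescence after 5 min at RT; DMSO-only wells = 100%, media-only = 0% viability.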

[4] = Quantitative High-Throughput drug screen in 47 multiple myeloma cell lines against the NCATS MIPE library collection: NCIH929_DSMZ cell viability assay (AID 1918978); note: nearly all actives have a fitted effect of over 35% in size
Procedure, shortened: as §2

[5] = Quantitative High-Throughput drug screen in 47 multiple myeloma cell lines against the NCATS MIPE library collection: MM1S_ATCC cell viability assay (AID 1918980); note: nearly all actives have a fitted effect of over 45% in size
Procedure, shortened: as §2

[6] = Quantitative High-Throughput drug screen in 47 multiple myeloma cell lines against the NCATS MIPE library collection: KMS28PE_JCRB cell viability assay (AID 1918983); note: nearly all actives have a fitted effect of over 35% in size
Procedure, shortened: as §2

[7] = Quantitative High-Throughput drug screen in 47 multiple myeloma cell lines against the NCATS MIPE library collection: L363_DSMZ cell viability assay (AID 1918984); note: nearly all actives have a fitted effect of over 40% in size
Procedure, shortened: as §2

[8] = Quantitative High-Throughput drug screen in 47 multiple myeloma cell lines against the NCATS MIPE library collection: KMS34_JCRB cell viability assay (AID 1918985); note: nearly all actives have a fitted effect of over 40% in size
Procedure, shortened: as §2

[9] = Quantitative High-Throughput drug screen in 47 multiple myeloma cell lines against the NCATS MIPE library collection: OCIMY5_PLB cell viability assay (AID 1918988); note: nearly all actives have a fitted effect of over 65% in size
Procedure, shortened: as §2

[10] = Quantitative High-Throughput drug screen in 47 multiple myeloma cell lines against the NCATS MIPE library collection: OPM1_PLB cell viability assay (AID 1918989); note: nearly all actives have a fitted effect of over 40% in size
Procedure, shortened: as §2

[11] = Quantitative High-Throughput drug screen in 47 multiple myeloma cell lines against the NCATS MIPE library collection: SKMM1_PLB cell viability assay (AID 1919863); settings: SKMM1 myeloma viability, CellTiter-Glo ATP, 48 h; viability: hits give low values; note: nearly all actives have a fitted effect of over 35% in size
Procedure, shortened: as §2

[12] = Quantitative High-Throughput drug screen in 47 multiple myeloma cell lines against the NCATS MIPE library collection: U266_ATCC cell viability assay (AID 1919864); note: nearly all actives have a fitted effect of over 35% in size
Procedure, shortened: as §2

[13] = Quantitative High-Throughput drug screen in 47 multiple myeloma cell lines against the NCATS MIPE library collection: MM1R_ATCC cell viability assay (AID 1918981); note: nearly all actives have a fitted effect of over 35% in size
Procedure, shortened: as §2

[14] = Quantitative High-Throughput drug screen in 47 multiple myeloma cell lines against the NCATS MIPE library collection: LP1_DSMZ cell viability assay (AID 1918982); note: nearly all actives have a fitted effect of over 35% in size
Procedure, shortened: as §2

[15] = Quantitative High-Throughput drug screen in 47 multiple myeloma cell lines against the NCATS MIPE library collection: OCIMY1_PLB cell viability assay (AID 1918979); note: nearly all actives have a fitted effect of over 35% in size
Procedure, shortened: as §2

[16] = Quantitative High-Throughput drug screen in 47 multiple myeloma cell lines against the NCATS MIPE library collection: XG6_PLB cell viability assay (AID 1919865); note: nearly all actives have a fitted effect of over 40% in size
Procedure, shortened: as §2

[17] = Quantitative High-Throughput drug screen in 47 multiple myeloma cell lines against the NCATS MIPE library collection: KMS21BM_JCRB cell viability assay (AID 1918974); settings: ATP luminescence, 48 h; viability: at 45.8 µM (top of the series) unless noted
Procedure, shortened: as §1

[18] = Quantitative High-Throughput drug screen in 47 multiple myeloma cell lines against the NCATS MIPE library collection: OCIMY7_PLB cell viability assay (AID 1918987); note: nearly all actives have a fitted effect of over 65% in size
Procedure, shortened: as §2

[19] = Quantitative High-Throughput drug screen in 47 multiple myeloma cell lines against the NCATS MIPE library collection: MMM1_PLB cell viability assay (AID 1918976); note: nearly all actives have a fitted effect of over 35% in size
Procedure, shortened: as §2
Potency is the fitted concentration of half-maximal effect.

COc1ccc(COc2cc3oc(=O)c4cc(C(C)O)ccc4c3cc2OC)cc1 (stereo not drawn)
active: Potency [1] 2.64 µM | Potency [2] 11.8 µM | Potency [3] 18.7 µM | Potency [4] 26.4 µM | Potency [5] 13.2 µM | Potency [6] 23.5 µM | Potency [7] 5.26 µM | Potency [8] 18.7 µM | Potency [9] 20.9 µM | Potency [10] 18.7 µM | Potency [11] 20.9 µM | Potency [12] 13.2 µM

Nc1cccc(S(=O)(=O)N2CCCN(S(=O)(=O)c3ccc4c(c3)OCCO4)CC2)c1
inactive: Potency [1] | Potency [2] | Potency [3] | Potency [4] | Potency [8] | viability [11] 103%
active: Potency [5] 14.8 µM | Potency [13] 11.8 µM | Potency [14] 16.6 µM

CCCC(CCC)C(=O)O
inactive: Potency [1] | Potency [2] | Potency [3] | Potency [4] | Potency [15] | Potency [13] | Potency [14] | Potency [6] | Potency [8] | viability [11] 126%
active: Potency [16] 26.4 µM

O=C(Nc1cccnc1)N1CCC(Cc2cccc(Oc3ccc(C(F)(F)F)cn3)c2)CC1
active: Potency [1] 16.6 µM | Potency [17] 9.35 µM | Potency [5] 14.8 µM | Potency [13] 13.2 µM | Potency [6] 16.6 µM | Potency [9] 18.7 µM | Potency [10] 18.7 µM | Potency [12] 18.7 µM | Potency [16] 14.8 µM

COc1cccc2cc(-c3nc(C4CCC(C(=O)O)CC4)n4ncnc(N)c34)[nH]c12 (stereo not drawn)
active: Potency [1] 0.166 µM | Potency [17] 0.469 µM | Potency [2] 0.662 µM | Potency [3] 0.418 µM | Potency [4] 0.187 µM | Potency [15] 1.05 µM | Potency [5] 0.469 µM | Potency [13] 0.469 µM | Potency [6] 0.469 µM | Potency [18] 4.18 µM | Potency [9] 1.32 µM | Potency [11] 1.87 µM | Potency [12] 0.296 µM | Potency [16] 0.418 µM

CCc1ccc(CCOc2ccc(CC3SC(=O)NC3=O)cc2)nc1 (stereo not drawn)
active: Potency [19] 8.33 µM
inactive: Potency [1] | Potency [2] | Potency [3] | Potency [4] | Potency [15] | Potency [13] | Potency [6] | Potency [8] | Potency [10] | Potency [12]

OC(CCN1CCCCC1)(c1ccccc1)C1CC2C=CC1C2 (stereo not drawn)
inactive: Potency [1] | Potency [2] | Potency [3] | Potency [4] | Potency [15] | Potency [14] | Potency [6] | Potency [8] | Potency [9] | Potency [10] | Potency [12] | Potency [16]
